6 compounds from PubChem BioAssay can be followed below.

The source made the active and inactive calls.

Experiment [1] concerns Plasmodium falciparum Sir2 (PF13_0152, Sir2A). Nature of the experiment: pfSir2 binders on small-molecule microarrays, primary screen, biochemical, small-molecule microarray, 635 nm fluorescence (AID 1098).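 Note: score merges spot fluorescence intensity with its signal-to-noise ratio.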 Conditions: small-molecule microarray binding, fluorescence 635 nm; higher = more signal.
The nature of experiment [2]: small-molecule microarray binders of probe aDKK1, primary screen, biochemical, biotinylated probe, 635/667 nm fluorescence (AID 1099).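 Note: score merges 667nm spot fluorescence with signal to noise across triplicate slides.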 Particulars: higher = more signal.
The nature of experiment [3]: small-molecule microarray binders of probe aCHRDL2, primary screen, biochemical, biotinylated probe, 635/667 nm fluorescence (AID 1100). Particulars: higher = more signal.
Experiment [4] can be described thus: splicing luciferase reporter signal modulators, primary screen, spliceosome inhibition project, cell-based, HEK293, splice +/- reporter (AID 1101).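 Note: HEK293 cells carrying a splicing-competent luciferase reporter gene; test concentration not given here.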 Conditions: luminescence, 24 h, higher = more signal, called active from +8 up or from −8 down. In general terms: A reporter such as luciferase makes a cellular process visible.
For experiment [5], the target named is Fibroblast growth factor 10 (Homo sapiens) (UniProt O15520). Nature of the experiment: FGF10 binders on small-molecule microarrays, primary screen, biochemical, small-molecule microarray, 635 nm fluorescence (AID 1102). Particulars: FGF10 binding, fluorescence 635 nm, higher = more signal.
Chain of Fibroblast growth factor 10 (Homo sapiens) (O15520 whole entry, looked up): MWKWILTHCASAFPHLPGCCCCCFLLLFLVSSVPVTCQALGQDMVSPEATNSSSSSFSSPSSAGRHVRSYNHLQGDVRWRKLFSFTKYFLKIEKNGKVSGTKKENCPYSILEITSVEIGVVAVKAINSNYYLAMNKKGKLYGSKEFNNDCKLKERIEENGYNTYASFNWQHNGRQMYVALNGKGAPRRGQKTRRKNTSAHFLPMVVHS
In experiment [6] the test system is glycogen synthase kinase-3 (GSK3A per assay name; protocol says GSK3B). Nature of the experiment: GSK3 binders on small-molecule microarrays, primary screen, biochemical, small-molecule microarray, 635 nm fluorescence, GSK3A (AID 1103). Note: the record names both GSK3A and GSK3B. Particulars: small-molecule microarray binding, fluorescence 635 nm; higher = more signal.
For experiment [7], the target named is Epidermal growth factor receptor (Homo sapiens) (UniProt P00533). Description: EGFR binders on small-molecule microarrays, primary screen, biochemical, small-molecule microarray, 635 nm fluorescence (AID 1104).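 Note: score merges 667 nm emission intensity with spot signal to noise over triplicate slides.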 Particulars: EGFR binding, higher = more signal.
Chain of Epidermal growth factor receptor (Homo sapiens) (P00533 whole entry, looked up): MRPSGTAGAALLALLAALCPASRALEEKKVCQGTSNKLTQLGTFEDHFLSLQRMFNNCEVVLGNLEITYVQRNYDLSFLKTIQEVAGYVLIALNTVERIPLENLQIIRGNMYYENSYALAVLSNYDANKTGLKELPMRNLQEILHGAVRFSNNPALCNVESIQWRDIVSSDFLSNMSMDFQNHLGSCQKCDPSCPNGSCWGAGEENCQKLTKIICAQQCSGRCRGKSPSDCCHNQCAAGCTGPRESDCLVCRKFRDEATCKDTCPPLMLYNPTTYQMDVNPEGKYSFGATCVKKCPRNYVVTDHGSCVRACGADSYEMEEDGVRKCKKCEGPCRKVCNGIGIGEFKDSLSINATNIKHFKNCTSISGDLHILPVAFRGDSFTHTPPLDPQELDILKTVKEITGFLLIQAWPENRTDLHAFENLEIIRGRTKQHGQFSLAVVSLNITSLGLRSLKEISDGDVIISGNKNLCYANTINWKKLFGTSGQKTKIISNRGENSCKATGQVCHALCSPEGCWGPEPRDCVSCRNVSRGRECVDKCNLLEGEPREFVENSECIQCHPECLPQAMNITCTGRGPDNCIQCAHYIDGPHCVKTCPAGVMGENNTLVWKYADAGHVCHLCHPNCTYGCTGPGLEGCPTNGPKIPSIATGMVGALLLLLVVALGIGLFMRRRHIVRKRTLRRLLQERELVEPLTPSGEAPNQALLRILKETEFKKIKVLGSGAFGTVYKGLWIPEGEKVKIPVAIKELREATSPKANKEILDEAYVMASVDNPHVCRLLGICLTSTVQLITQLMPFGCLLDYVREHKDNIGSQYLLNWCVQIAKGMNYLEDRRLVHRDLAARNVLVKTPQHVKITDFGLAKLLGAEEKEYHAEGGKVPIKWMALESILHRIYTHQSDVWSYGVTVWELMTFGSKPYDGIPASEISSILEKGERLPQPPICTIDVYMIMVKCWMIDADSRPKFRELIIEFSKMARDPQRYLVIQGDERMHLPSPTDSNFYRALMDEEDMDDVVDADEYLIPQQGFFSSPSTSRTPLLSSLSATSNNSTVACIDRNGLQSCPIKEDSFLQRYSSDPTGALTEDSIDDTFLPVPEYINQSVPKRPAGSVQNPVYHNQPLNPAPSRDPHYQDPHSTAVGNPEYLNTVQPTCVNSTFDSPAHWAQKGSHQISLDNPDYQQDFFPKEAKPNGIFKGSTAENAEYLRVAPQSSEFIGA
Experiment [8] has as its target Follistatin-related protein 3 (Homo sapiens) (UniProt O95633). Nature of the experiment: FSTL3 binders on small-molecule microarrays, primary screen, biochemical, small-molecule microarray, 635 nm fluorescence (AID 1105).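 Note: score merges emission near 667 nm and signal to noise per printed spot across three slides.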 Particulars: FSTL3 binding, higher = more signal.
For experiment [9], the target named is Dickkopf-related protein 1 (Homo sapiens) (UniProt O94907). Description: DKK1 binders on small-molecule microarrays, primary screen, biochemical, small-molecule microarray, 635 nm fluorescence scan (AID 1106).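 Note: score merges emission near 667 nm with signal to noise over three replicate slides.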 Particulars: DKK1 binding, higher = more signal.
Chain of Dickkopf-related protein 1 (Homo sapiens) (O94907 whole entry, looked up): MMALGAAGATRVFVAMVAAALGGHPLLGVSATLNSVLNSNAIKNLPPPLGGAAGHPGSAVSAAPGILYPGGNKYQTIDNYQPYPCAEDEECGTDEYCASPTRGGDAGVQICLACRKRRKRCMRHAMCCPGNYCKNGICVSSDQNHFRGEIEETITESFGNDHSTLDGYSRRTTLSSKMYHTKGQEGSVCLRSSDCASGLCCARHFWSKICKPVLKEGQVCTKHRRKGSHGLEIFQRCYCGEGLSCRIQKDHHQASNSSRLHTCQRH
Experiment [10] has as its system Inhibin beta A chain (activin A). Nature of the experiment: INHBA (activin A) binders on microarrays, primary screen, biochemical, small-molecule microarray, 635 nm fluorescence scan (AID 1107).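 Note: mouse activin A protein probed at 4.33 µg/mL on printed slides; score merges bound-protein fluorescence near 667 nm with spot signal-to-noise.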 Particulars: small-molecule microarray binding, higher = more signal.
The test system of experiment [11] is Human papillomavirus type 1a protein E7 (residues 44-93). Description: HPV1a E7 fragment binders on microarrays, primary screen, biochemical, small-molecule microarray, residues 44-93, 635 nm fluorescence (AID 1108).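 Note: E7 fragment applied at 1 µg/mL in TBST for 1 h at 4 C; score combines spot fluorescence with its signal to noise ratio.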 Conditions: small-molecule microarray binding, fluorescence 635 nm; higher = more signal.
Experiment [12] can be described thus: modulators of HCV replicon luciferase signal, primary screen, HCV replication inhibitor project, Huh7 cells, luciferase reporter (AID 1109).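 Note: huh7 hepatoma cells harbouring a luciferase neomycin HCV replicon reporter; luciferase luminescence as measure of HCV replicon replication; test concentration not given here.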 Particulars: 48 h, higher = more signal. (In antiviral work, replicon cells carry a viral genome segment that copies itself.)
Experiment [13] deals with Left-right determination factor 2 (Homo sapiens) (UniProt O00292). Nature of the experiment: LEFTY2 binders on small-molecule microarrays, primary screen, biochemical, small-molecule microarray, 635 nm fluorescence scan (AID 1110). Particulars: LEFTY2 binding, higher = more signal.
Chain of Left-right determination factor 2 (Homo sapiens) (O00292 whole entry, looked up): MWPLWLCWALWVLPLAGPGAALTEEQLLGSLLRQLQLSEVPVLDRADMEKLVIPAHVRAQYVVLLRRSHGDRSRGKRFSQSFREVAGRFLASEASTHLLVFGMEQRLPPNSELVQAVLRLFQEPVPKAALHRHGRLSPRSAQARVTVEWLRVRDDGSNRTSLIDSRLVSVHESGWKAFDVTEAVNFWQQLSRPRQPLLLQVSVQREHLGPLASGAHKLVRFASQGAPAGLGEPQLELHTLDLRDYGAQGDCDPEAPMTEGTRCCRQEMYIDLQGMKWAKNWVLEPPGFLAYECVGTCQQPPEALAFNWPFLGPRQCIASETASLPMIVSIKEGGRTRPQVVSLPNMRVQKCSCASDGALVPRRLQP
Experiment [14] addresses Calmodulin-1 (Homo sapiens) (UniProt P0DP23). Description: CALM1 binders on microarrays, EGTA buffer, profiling panel, biochemical, small-molecule microarray, Cy5-labelled CALM1 (AID 1111).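 Note: labelled calmodulin applied in Tris saline Tween buffer holding calcium plus EGTA and DTT.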 Particulars: Cy5-CALM1 binding fluorescence, higher = more signal.
Experiment [15] shares this target. Description: calcium-bound CALM1 binders on microarrays, profiling panel, artefact control for SMM control-protein annotation, biochemical, small-molecule microarray, Cy5-labelled CALM1, plus calcium (AID 1112).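 Note: score merges spot fluorescence with signal to noise from triplicate slides.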 Particulars: Cy5-CALM1 binding fluorescence, higher = more signal.
Experiment [16] in a line: small-molecule microarray binders of probe aWnt5a, primary screen, biochemical, biotinylated probe, 635/667 nm fluorescence (AID 1113).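 Note: score merges 667 nm fluorescence intensity with signal-to-noise per printed feature.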 Particulars: higher = more signal.
Experiment [17] can be described thus: small-molecule microarray binders of probe aShh, primary screen, biochemical, biotinylated probe, 635/667 nm fluorescence (AID 1114).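 Note: probe is biotin-labelled aShh protein from a stem cell growth factor screen; measures binding of labelled protein to compounds printed on the slide; score merges feature fluorescence at 667 nm with signal-to-noise.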 Conditions: higher = more signal.
The nature of experiment [18]: small-molecule microarray binders of probe aNog, primary screen, biochemical, biotinylated probe, 635/667 nm fluorescence (AID 1115).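 Note: probe is biotinylated aNog protein used at 0.15 µg/mL for 1 h at 4 C; z-score combines 667 nm fluorescence of each spot with its signal to noise.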 Conditions: higher = more signal.
Experiment [19] addresses Torsin-1A-interacting protein 1 (Homo sapiens) (UniProt Q5JTV8). Description: LAP1 binders from COS7 cell lysate, primary screen, small-molecule microarray, 635/667 nm fluorescence (AID 1116). Conditions: COS7-hLAP1 lysate binding, 635 nm fluorescence, higher = more signal.
For experiment [20], the target named is Alpha-bungarotoxin (Bungarus multicinctus) (UniProt P60615). Description: alpha-bungarotoxin binders on microarray, profiling panel, artefact control for SMM control protein annotation, biochemical, small-molecule microarray, Alexa647 label, 635/667 nm fluorescence (AID 1117). Conditions: alpha-BTX-A647 binding fluorescence, higher = more signal.
Chain of Alpha-bungarotoxin (Bungarus multicinctus) (P60615 whole entry, looked up): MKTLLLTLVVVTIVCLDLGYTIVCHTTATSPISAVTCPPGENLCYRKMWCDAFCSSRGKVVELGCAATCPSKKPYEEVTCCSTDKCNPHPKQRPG

Chain of Torsin-1A-interacting protein 1 (Homo sapiens) (Q5JTV8 whole entry, looked up): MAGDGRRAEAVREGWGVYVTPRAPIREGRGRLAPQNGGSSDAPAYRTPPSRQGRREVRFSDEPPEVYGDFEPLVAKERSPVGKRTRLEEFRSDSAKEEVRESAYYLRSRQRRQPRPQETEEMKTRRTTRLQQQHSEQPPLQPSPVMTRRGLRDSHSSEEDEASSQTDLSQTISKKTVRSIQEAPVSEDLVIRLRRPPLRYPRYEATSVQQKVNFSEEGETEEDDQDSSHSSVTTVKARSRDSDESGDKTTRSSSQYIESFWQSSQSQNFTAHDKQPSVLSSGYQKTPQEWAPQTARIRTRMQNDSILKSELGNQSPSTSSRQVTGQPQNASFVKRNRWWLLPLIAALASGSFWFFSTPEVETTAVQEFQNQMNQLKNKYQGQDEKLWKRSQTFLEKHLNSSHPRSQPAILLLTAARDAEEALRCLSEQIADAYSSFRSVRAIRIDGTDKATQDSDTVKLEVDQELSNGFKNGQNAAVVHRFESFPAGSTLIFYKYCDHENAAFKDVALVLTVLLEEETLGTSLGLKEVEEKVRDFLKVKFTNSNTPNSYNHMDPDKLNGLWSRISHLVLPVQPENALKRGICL
Chain of Follistatin-related protein 3 (Homo sapiens) (O95633 whole entry, looked up): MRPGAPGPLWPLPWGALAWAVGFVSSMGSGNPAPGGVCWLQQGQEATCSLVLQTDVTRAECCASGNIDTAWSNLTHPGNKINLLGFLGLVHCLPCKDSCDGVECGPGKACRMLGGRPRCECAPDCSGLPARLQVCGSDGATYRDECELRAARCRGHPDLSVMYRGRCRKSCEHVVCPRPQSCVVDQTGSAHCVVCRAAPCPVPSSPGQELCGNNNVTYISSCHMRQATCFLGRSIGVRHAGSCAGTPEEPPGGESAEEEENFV

In the case of `C=CCNC(=O)[C@@H]1[C@H]2C(=O)O[C@H](c3ccccc3)[C@H](c3ccccc3)N2[C@H](c2ccccc2OCCO)[C@@]12C(=O)Nc1ccc(C#CC3=CCCCC3)cc12`, the composite z-score in [1] was 0.71; in experiment [2], -0.0328; in [3], 0.111; in experiment [5] it was 1.22; in experiment [6], 1.32; in experiment [7], 0.478. Moreover, the composite z-score was determined as 1.38 in experiment [8]; 0.479 in experiment [9]; 0.982 in experiment [10]; 1.41 in [11]; 0.604 in experiment [13]; 1.09 in experiment [14]. The composite z-score in [15] was 0.17; in [16], -0.0523; in experiment [17], 0.0611; in [18] it was -0.278; in [19], 0.668; in experiment [20], 1.24. The values for the z-score in experiment [4] and in [12] were -0.829 (inactive) and -3.27, respectively.

Consider `CCCN1C(=O)[C@@]2(CCC(=O)OC(C)(C)C)N=C(c3ccc(OCCCO)cc3)O[C@H]2c2ccccc21`, for which the composite z-score in [1] was 0.902; in [2], -0.243; in experiment [3], 0.713; in [5], 0.9; in [6], 1.22; in [7], 0.246. The composite z-score was determined as 0.874 in experiment [8]; 0.242 in [9]; 1.03 in [10]; 1.11 in experiment [11]; 0.163 in [13]; 0.786 in [14]. Also, the composite z-score in [15] was -0.38; in experiment [16] it was 0.0044; in experiment [17], -0.0866; in [18], -0.0875; in [19], 0.816; in experiment [20], 0.285. In addition, the figures for the z-score in experiment [4] and in [12] were 0.478 (inactive) and -2.75, respectively.

Take `CCCC[C@H]1OB(O)C[C@H]2C1=C(C)C[C@H]1C(=O)N(Cc3ccccc3)C(=O)[C@H]12`: the composite z-score in experiment [1] was 0.148; in experiment [2] it was -0.109; in experiment [3], -0.665; in experiment [5], 1.13; in experiment [6] it was 0.507; in experiment [7], 0.244. Moreover, the composite z-score amounted to 1.25 in experiment [8]; 0.999 in experiment [9]; 0.181 in [10]; 0.152 in [11]; 0.369 in experiment [13]; 0.229 in experiment [14]. The composite z-score was -0.326 in [15]; 0.0017 in experiment [16]; -0.0396 in experiment [17]; -0.351 in experiment [18]; -0.254 in experiment [19]; -0.277 in [20]. Moreover, the z-score in experiment [4] was 0.0984 (inactive); in experiment [12], 0.885.

Consider `O=C1C2C=CC(C(O)c3ccc(F)cc3)N(Nc3ccccc3)C2C(=O)N1c1ccccc1` (stereo not given), for which the composite z-score in experiment [1] was 1.44; in experiment [2], 1.05; in experiment [3], 0.794; in [5], -0.0653; in experiment [6], -0.0052; in experiment [7], -0.296. In addition, the composite z-score is -0.216 in experiment [8]; -0.954 in experiment [9]; 1.46 in experiment [10]; 1.42 in [11]; -0.238 in experiment [13]; 0.691 in experiment [14]. The composite z-score was 0.619 in experiment [15]; 0.0597 in experiment [16]; -0.289 in experiment [17]; 0.195 in [18]; 0.691 in experiment [19]; 1.97 in experiment [20]. The z-score in [4] is 0.444 (inactive); in experiment [12] it was -0.379.

For `CC(C)(C)OC(=O)CC[C@@]1(C(=O)O)N=C(c2ccc(OCCCO)cc2)O[C@@H]1c1ccccc1N=[N+]=[N-]`, the composite z-score is 1.67 in [1]; 1.16 in experiment [2]; 1.36 in experiment [3]; 0.991 in experiment [5]; 0.357 in [6]; -0.288 in [7]. Besides, the composite z-score is -0.153 in experiment [8]; -0.169 in experiment [9]; 1.33 in [10]; 0.884 in experiment [11]; -0.486 in experiment [13]; 1.64 in experiment [14]. Also, the composite z-score was 1.07 in experiment [15]; 0.0711 in experiment [16]; 0.309 in experiment [17]; 0.58 in [18]; 1.06 in [19]; 1.15 in experiment [20]. Moreover, the z-score in experiment [4] was -0.66 (inactive); in experiment [12] it was 2.94.

Take `CC(=O)NCCCC[C@@H]1NC(=O)[C@@H]2C[C@H](C(=O)NCCCCCCNC(=O)CS)[C@H](c3ccc(O)cc3)N2C1=O`: the composite z-score is 1.18 in experiment [1]; -0.194 in [2]; 0.52 in [3]; -0.37 in experiment [5]; -0.0984 in experiment [6]; -0.755 in [7]. In addition, the composite z-score in experiment [8] is -0.353; in [9], -0.233; in [10], -0.989; in [11], 1.07; in experiment [13], -0.746; in experiment [14] it was 0.725. Moreover, the composite z-score in [15] is 0.31; in [16], -0.211; in [17], -0.0643; in [18], -0.158; in experiment [19], 1.15; in experiment [20], 1.36. Moreover, the z-score in [4] is 0.584 (inactive); in [12], 0.391.
